Experiment [1] can be described thus: compounds altering viability of human ES cells (AID 493140; call rule not given here;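 note: cells exposed to compounds for four days before counting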). Conditions: human embryonic stem cell survival screen; stronger effect = higher value.
Experiment [2] can be described thus: viability loss with induced miR-34 in A549 – imaging, A549 dox-inducible miR-34, nuclei and caspase counts, primary screen (AID 1347080). Conditions: A549 miR-34 inducible, Hoechst nuclei count, 48 h.
The target of experiment [3] is ATP-dependent translocase ABCB1 (Homo sapiens) (UniProt P08183). The experiment can be described thus: P-glycoprotein substrate transport blockade – cell-based (AID 377; in the data active = fluorescence slope change above about 50%). Conditions: MDR1-expressing cells, fluorescent substrate accumulation slope; stronger effect = higher value; concentration not given here.
Sequence of ATP-dependent translocase ABCB1 (Homo sapiens) (P08183 whole entry, looked up): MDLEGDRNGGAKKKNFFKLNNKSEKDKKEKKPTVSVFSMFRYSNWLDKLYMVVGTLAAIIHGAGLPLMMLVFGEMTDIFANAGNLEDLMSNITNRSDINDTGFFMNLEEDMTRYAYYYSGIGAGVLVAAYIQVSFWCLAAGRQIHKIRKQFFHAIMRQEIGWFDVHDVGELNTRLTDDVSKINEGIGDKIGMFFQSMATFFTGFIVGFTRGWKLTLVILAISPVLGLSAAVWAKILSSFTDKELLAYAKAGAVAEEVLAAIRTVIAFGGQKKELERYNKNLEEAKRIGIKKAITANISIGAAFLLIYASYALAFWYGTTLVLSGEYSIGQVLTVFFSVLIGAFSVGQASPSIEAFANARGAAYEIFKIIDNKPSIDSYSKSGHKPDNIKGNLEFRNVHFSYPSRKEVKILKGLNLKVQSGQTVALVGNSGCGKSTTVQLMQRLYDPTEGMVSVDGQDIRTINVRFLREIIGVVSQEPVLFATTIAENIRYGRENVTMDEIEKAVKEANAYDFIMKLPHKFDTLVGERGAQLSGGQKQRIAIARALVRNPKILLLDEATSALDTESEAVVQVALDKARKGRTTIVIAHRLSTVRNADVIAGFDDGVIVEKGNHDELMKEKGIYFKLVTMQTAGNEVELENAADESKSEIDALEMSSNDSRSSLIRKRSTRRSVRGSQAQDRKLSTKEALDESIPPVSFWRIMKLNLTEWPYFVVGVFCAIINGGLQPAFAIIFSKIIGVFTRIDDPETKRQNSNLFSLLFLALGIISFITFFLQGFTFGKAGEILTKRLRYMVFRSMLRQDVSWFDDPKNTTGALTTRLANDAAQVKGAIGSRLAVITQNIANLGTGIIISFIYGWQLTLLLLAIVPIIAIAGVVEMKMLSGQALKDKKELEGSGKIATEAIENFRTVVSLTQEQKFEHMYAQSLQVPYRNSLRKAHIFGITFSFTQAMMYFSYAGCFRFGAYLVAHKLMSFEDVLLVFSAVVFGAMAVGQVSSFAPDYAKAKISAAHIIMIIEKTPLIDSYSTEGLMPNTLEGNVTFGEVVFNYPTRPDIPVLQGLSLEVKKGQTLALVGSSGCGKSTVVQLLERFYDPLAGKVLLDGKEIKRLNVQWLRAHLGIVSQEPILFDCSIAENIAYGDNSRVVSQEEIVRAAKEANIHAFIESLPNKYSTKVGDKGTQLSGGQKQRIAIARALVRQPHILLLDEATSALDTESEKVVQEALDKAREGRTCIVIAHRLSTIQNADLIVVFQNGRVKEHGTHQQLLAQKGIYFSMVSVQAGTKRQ
Experiment [4] in a line: P. berghei load reduction in hepatocytes – cell-based, HepG2, luciferase luminescence, HepG2 viability, primary screen (AID 624349; in the data active = parasite load remaining mostly below about 12%, no sharp cut-off; inactive = mostly above about 10%;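 note: 100% = mean of DMSO negative control wells on the same plate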). Conditions: P. berghei liver stage in HepG2, luciferase luminescence, concentration not given here; parasite load remaining: stronger effect = lower value; viability: measured here: HepG2 viability without parasites.
Setting [5] is: stronger effect = lower value, cell number ratio, induced over uninduced.
[6] abbreviates: measured here: relative caspase fold change +Dox/-Dox.
Setting [7] is: measured here: total cells with miR-34 induction, stronger effect = lower value.
The mark [8] stands for this setting: measured here: total cells without miR-34 induction.

24 molecules from PubChem BioAssay can be followed below.

“And” between values parts separate entries of the source, which are not always exact repeats. Equal values may be shown once. Records with an inconclusive call do not appear. The source made the active and inactive calls.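 Rule for the calls, unless noted: active = compounds whose cell count with miR-34 switched on is under 0.7 times the count with it off; inactive = the rest.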

For orientation: viability means a read-out of living cells in per cent, often relative to untreated cells.

`CCCCCCCCCCCCCCCC(=O)C1=C(O)C(CO)OC1=O` (centres undefined): the survival in experiment [1] is 98.2 (inactive). Besides, the fold change in experiment [2] (setting [5]) was 0.877 (inactive); in experiment [2] (setting [6]), 0.963. Further, the values for the cell count in experiment [2] (setting [7]) and in experiment [2] (setting [8]) were 5220 and 5960, respectively.

Consider `CCCCCC(=O)/C=C/[C@H]1[C@H](O)CC(=O)[C@@H]1C/C=C\CCCC(=O)O`, for which the survival in experiment [1] is 92.3 (inactive). Besides, the values for the fold change in experiment [2] (setting [5]) and in experiment [2] (setting [6]) were 0.973 (inactive) and 1.18, respectively. For the same molecule, the cell count in experiment [2] (setting [7]) was 6130; in experiment [2] (setting [8]), 6300.

As to `CCCCCCCCCCCCC(O)C(=O)O` (centres undefined), the survival in experiment [1] is 71.7 (inactive). Besides, the fold change in experiment [2] (setting [5]) is 0.965 (inactive) and 0.989 (inactive); in experiment [2] (setting [6]) it was 1.1 and 0.875. Besides, the cell count in experiment [2] (setting [7]) was 6110 and 6000; in experiment [2] (setting [8]), 6330 and 6060.

`CCCCC(C)(O)C/C=C/[C@H]1[C@H](O)CC(=O)[C@@H]1CCCCCCC(=O)O` (some centres undefined): the survival in experiment [1] is 92.9 (inactive). For the same molecule, the fold change is 0.933 (inactive) and 0.881 (inactive) in experiment [2] (setting [5]); 1.28 and 1.98 in experiment [2] (setting [6]). Also, the cell count in experiment [2] (setting [7]) was 6180 and 5400; in experiment [2] (setting [8]) it was 6620 and 6130.

For `CCCCCCCCCCCCCCCCOCC(CO)OC(C)=O` (centres undefined), in experiment [1], the survival is 63.3 (inactive). Besides, the fold change in experiment [2] (setting [5]) is 0.942 (inactive); in experiment [2] (setting [6]) it was 1.66. In addition, the results for the cell count in experiment [2] (setting [7]) and in experiment [2] (setting [8]) were 5510 and 5840, respectively.

Turning to `COC(=O)[C@H]1[C@H]2C[C@@H]3c4[nH]c5cc(OC)ccc5c4CCN3C[C@H]2C[C@@H](OC(=O)/C=C/c2cc(OC)c(OC)c(OC)c2)[C@@H]1OC`, the fluorescence slope change in experiment [3] was 61% (active). The survival in experiment [1] was 9.58 (inactive). The parasite load remaining in experiment [4] was 26.9% (inactive) and 41.8% (inactive). Also, the viability in experiment [4] is 94.2% and 77.7%. Moreover, the fold change is 0.865 (inactive) in experiment [2] (setting [5]) and 1.32 in experiment [2] (setting [6]). For the same molecule, the cell count in experiment [2] (setting [7]) stood at 7260; in experiment [2] (setting [8]), 8390.

Turning to `CCCCC[C@H](O)/C=C/[C@@H]1[C@H]2C/C(=C/CCCC(=O)O)C[C@H]2C[C@H]1O`, the survival in experiment [1] is 59.9 (inactive). The fold change was 0.942 (inactive) in experiment [2] (setting [5]) and 1.29 in experiment [2] (setting [6]). The results for the cell count in experiment [2] (setting [7]) and in experiment [2] (setting [8]) were 5920 and 6280, respectively.

On to `CCCCCCCCCCCCCCC[C@@H](O)[C@@H](N)CO`, for which, in experiment [1], the survival is 56.7 (inactive). In addition, the fold change in experiment [2] (setting [5]) was 0.968 (inactive); in experiment [2] (setting [6]), 1.46. Besides, the cell count was found to be 5120 in experiment [2] (setting [7]) and 5290 in experiment [2] (setting [8]).

Take `Cc1n[nH]c(=O)[nH]c1=O`: in experiment [3], the fluorescence slope change is 50.5% (active). For the same molecule, the survival in experiment [1] is 3.58 (inactive). Also, the parasite load remaining in experiment [4] was 54.2% (inactive) and 83.7% (inactive). In addition, in experiment [4], the viability was 111% and 75.4%. Besides, the fold change in experiment [2] (setting [5]) was 0.871 (inactive); in experiment [2] (setting [6]), 1.41. In addition, the cell count in experiment [2] (setting [7]) was found to be 8710; in experiment [2] (setting [8]), 10000.

Take `CO[C@@H]1[C@@H](OC(N)=O)[C@@H](O)C(Oc2ccc3c(O)c(NC(=O)c4ccc(O)c(CC=C(C)C)c4)c(=O)oc3c2C)OC1(C)C` (some centres undefined): the fluorescence slope change in experiment [3] is 82.3% (active). In experiment [4], the parasite load remaining was 78.5% (inactive). Also, in experiment [4], the viability is 90.9%. The fold change in experiment [2] (setting [5]) was 0.855 (inactive); in experiment [2] (setting [6]), 1.4. Also, the values for the cell count in experiment [2] (setting [7]) and in experiment [2] (setting [8]) were 9430 and 11000, respectively.

Turning to `CCCCC[C@H](O)/C=C/[C@@H]1[C@@H](CC(=O)CCCCC(=O)O)[C@@H](O)C[C@H]1O`, the survival in experiment [1] is 129 (inactive). Moreover, the fold change in experiment [2] (setting [5]) is 0.992 (inactive) and 0.934 (inactive); in experiment [2] (setting [6]), 1.02 and 1.32. Besides, the cell count in experiment [2] (setting [7]) was 5930 and 6160; in experiment [2] (setting [8]) it was 5980 and 6600.

For the molecule `Cn1c(-c2ccc3c(c2)OCO3)cc(=O)c2ccccc21`, the fluorescence slope change in experiment [3] was 6.8% (inactive). Moreover, the survival in experiment [1] is 4.17 (inactive). Also, the parasite load remaining in experiment [4] was 95.4% (inactive). For the same molecule, in experiment [4], the viability amounted to 95.4%. The fold change in experiment [2] (setting [5]) is 0.89 (inactive); in experiment [2] (setting [6]) it was 1.11. For the same molecule, the values for the cell count in experiment [2] (setting [7]) and in experiment [2] (setting [8]) were 8470 and 9520, respectively.

In the case of `CCCCCCCC/C=C\CCCCCCCC(=O)OC[C@@H](O)COP(=O)(O)O`, the survival in experiment [1] was 57.2 (inactive). In addition, the fold change in experiment [2] (setting [5]) is 0.957 (inactive) and 0.893 (inactive); in experiment [2] (setting [6]) it was 1.42 and 0.522. Further, the cell count is 6370 and 5350 in experiment [2] (setting [7]); 6660 and 5990 in experiment [2] (setting [8]).

With `CCCCC[C@H](O)/C=C/[C@@H]1[C@@H](C/C=C\CCCC(=O)O)[C@@H](O)C[C@@H]1O`, the survival in experiment [1] was 97.2 (inactive). The fold change in experiment [2] (setting [5]) is 0.891 (inactive) and 0.917 (inactive); in experiment [2] (setting [6]), 1.22 and 1.29. For the same molecule, the cell count in experiment [2] (setting [7]) is 5840 and 5720; in experiment [2] (setting [8]), 6560 and 6230.

For the molecule `CCCCCCCCCCCCCCC(F)C(=O)O` (centres undefined), the survival in experiment [1] was 81.6 (inactive). For the same molecule, the fold change is 0.989 (inactive) and 1.01 (inactive) in experiment [2] (setting [5]); 1.15 and 0.824 in experiment [2] (setting [6]). Besides, the cell count in experiment [2] (setting [7]) is 6040 and 6340; in experiment [2] (setting [8]), 6110 and 6280.

Regarding `CCCCCCCCCCCCCCCCOC[C@H](COP(=O)([O-])OCC[N+](C)(C)C)OC(=O)NC`, the survival in experiment [1] was 80.6 (inactive). Moreover, the fold change is 0.941 (inactive) and 0.889 (inactive) in experiment [2] (setting [5]); 1.15 and 1.06 in experiment [2] (setting [6]). The cell count was 5360 and 4990 in experiment [2] (setting [7]); 5690 and 5620 in experiment [2] (setting [8]).

On to `CCCCC/C=C\C[C@@H](O)/C=C/C=C\C/C=C\CCCC(=O)O`, for which the survival in experiment [1] was 89.3 (inactive). Also, the fold change in experiment [2] (setting [5]) was 0.841 (inactive); in experiment [2] (setting [6]) it was 1.54. Further, the cell count in experiment [2] (setting [7]) turned out to be 4740; in experiment [2] (setting [8]), 5630.

For the molecule `CC/C=C\C/C=C\C/C=C\C/C=C\C/C=C\CCCC(=O)OCC`, the parasite load remaining in experiment [4] is 31% (inactive). In addition, the viability in experiment [4] came to 94%. In addition, the fold change was 1.01 (inactive) in experiment [2] (setting [5]) and 1.98 in experiment [2] (setting [6]). Also, the results for the cell count in experiment [2] (setting [7]) and in experiment [2] (setting [8]) were 11500 and 11400, respectively.

For the molecule `CCCCCCCCCCCCCCCC(=O)NCCc1ccc(O)c(O)c1`, the survival in experiment [1] is 69.7 (inactive). For the same molecule, the fold change in experiment [2] (setting [5]) is 0.93 (inactive); in experiment [2] (setting [6]), 0.624. Also, the cell count was determined as 5560 in experiment [2] (setting [7]) and 5980 in experiment [2] (setting [8]).

As for `COc1ccc2c3c([nH]c2c1)[C@H]1C[C@H]2[C@H](C[C@@H](O)[C@H](OC)[C@H]2C(=O)O)CN1CC3`, in experiment [1], the survival is 7.42 (inactive). In addition, the parasite load remaining in experiment [4] is 113% (inactive). Further, the viability in experiment [4] came to 75.4%. Moreover, the fold change is 0.96 (inactive) in experiment [2] (setting [5]) and 0.581 in experiment [2] (setting [6]). Moreover, the cell count came to 9000 in experiment [2] (setting [7]) and 9370 in experiment [2] (setting [8]).

Turning to `CCOC(=O)[C@H](CCc1ccccc1)N[C@@H](C)C(=O)N1C(C(=O)O)C[C@@H]2CCC[C@@H]21` (some centres undefined), the survival in experiment [1] was 13.5 (inactive). For the same molecule, the parasite load remaining in experiment [4] was 66.3% (inactive). In experiment [4], the viability was found to be 72.7%. In addition, the fold change in experiment [2] (setting [5]) is 0.971 (inactive); in experiment [2] (setting [6]) it was 0.659. For the same molecule, the results for the cell count in experiment [2] (setting [7]) and in experiment [2] (setting [8]) were 9850 and 10100, respectively.

On to `CC1OC(O[C@H]2/C=C/C=C/C=C/C=C/C=C/C=C/C=C/[C@H](C)[C@@H](O)[C@@H](C)[C@H](C)OC(=O)CC(O)CC(O)CCC(O)C(O)CC(O)CC3(O)C[C@H](O)C(C(=O)O)C(C2)O3)C(O)[C@H](N)C1O` (some centres undefined), for which the parasite load remaining in experiment [4] is 85.7% (inactive) and 73.7% (inactive). In experiment [4], the viability was 73.8% and 92.4%. Also, the figures for the fold change in experiment [2] (setting [5]) and in experiment [2] (setting [6]) were 0.94 (inactive) and 0.836, respectively. The cell count was determined as 10800 in experiment [2] (setting [7]) and 11500 in experiment [2] (setting [8]).

In the case of `Nc1ncnc2c1ncn2C1O[C@H](CO)[C@@H](O)[C@@H]1O` (some centres undefined), the parasite load remaining in experiment [4] was 68.6% (inactive). In addition, the viability in experiment [4] came to 95.5%. Also, the fold change in experiment [2] (setting [5]) is 0.85 (inactive); in experiment [2] (setting [6]), 1.24. Moreover, the cell count in experiment [2] (setting [7]) was found to be 7580; in experiment [2] (setting [8]) it was 8920.

`C[C@@H]1C(=O)O[C@H]2CC34[C@H]5C[C@@H](C(C)(C)C)[C@]36[C@@H](OC(=O)[C@@H]6O)O[C@@]4(C(=O)O5)[C@]21O` (some centres undefined): in experiment [4], the parasite load remaining was 93.7% (inactive). In addition, the viability in experiment [4] was 99.1%. In addition, the fold change was 0.905 (inactive) in experiment [2] (setting [5]) and 1.08 in experiment [2] (setting [6]). Besides, the cell count in experiment [2] (setting [7]) worked out at 9000; in experiment [2] (setting [8]) it was 9940.
